Compound activity deposited in PubChem by several laboratories.
LGR2 antag = Drosophila LGR2 receptor signaling inhibition; inhibition, % at 9.99 µM; HEK293 LGR2, CRE-luciferase, bursicon-stimulated, 4 h; AID 720647; 0.35% of 380,000 active;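 active = drop in luminescence signal, shown as inhibition above about 50% in the replicate tests, limit read from the data, passing the limit was not always enough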;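 note: agonist challenge used bursicon conditioned medium at about half maximal strength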
HSP90 inh = blocks HSP90-mediated luciferase refolding in reticulocyte lysate | Rabbit reticulocyte lysate, luciferase refolding luminescence, 3 h | inhibition, % at 5.6 µM | 0.91% of 290,000 active | AID 1789;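 active = inhibition above the screen-wide mean plus 3 SD, computed separately per campaign, cut at about 16% in these data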;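 note: 0% = DMSO wells and 100% = 60 µM geldanamycin wells; inhibitors lower the luminescence because luciferase stays unfolded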
Peg3 promoter = reduces Peg3 promoter-driven luciferase expression in HeLa. 1.7% of 360,000 active. inhibition, % at 20 µM. HeLa PEG-Prom luciferase reporter, luminescence, overnight. AID 588405;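 active = inhibition of at least 50% at 20 µM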
CF NFkB block = blocks PAF-induced NF-kB reporter in cystic fibrosis cells; KKLEB NF-kB-GFP reporter, GFP fluorescence overnight; inhibition, % at 5 µM; 0.86% of 360,000 active;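 active = at least 50% inhibition at 5 µM, scaled per plate between neutral and stimulator controls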;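 note: PAF is a Pseudomonas aeruginosa culture filtrate used as stimulus; plate controls were PAF-stimulated DMSO wells for no effect and unstimulated DMSO wells for full effect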
Mdm2 MdmX PPI = human Mdm2/MdmX binding inhibition | 3% of 330,000 active | O15151+Q00987 | SaOS-2 split-luciferase Mdm2/MdmX complementation, luminescence | inhibition, % at 8 µM;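 active = inhibition of at least 50% at 8 µM in the primary screen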
KKLEB cytotox = counter-screen for CF NF-kB inhibitors: cytotoxicity; KKLEB CF airway cells viability, ATPlite luminescence, overnight; active compounds read low; cells stimulated with P. aeruginosa culture filtrate; activity change (cytotoxicity), % at 5 µM; 0.36% of 360,000 active; AID 602141;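 active = corrected activity change at or below -50% at 5 µM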
Mdm2 MdmX conf = confirmation of human Mdm2/MdmX interaction inhibitors; shares compounds with Mdm2 MdmX PPI; Mdm2-MdmX binding, luminescent assay; inhibition, % at 8 µM; 55% of 10,000 active; AID 489028; in the data active = inhibition above about 40%
FLuc counter = counter-screen for Mdm2/MdmX inhibitors: full-length luciferase; shares compounds with Mdm2 MdmX PPI; SaOS-2 full-length luciferase counterscreen, luminescence; inhibition, % at 8 µM; 77% of 6,200 active; AID 504607;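 active = mean inhibition at 8 µM reaching about 37%, which flags the compound as non-specific, limit read from the data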;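 note: p53-null SaOS-2 cells with luciferase driven by a doxycycline-inducible promoter; compound on cells about two nights before reading with doxycycline added after day one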
Numbers without * were called inactive; . = not tested or not shown. Only some compounds are listed: those with a hit (about 3.6% of all), similar ones and a draw of the others.

SMILES	LGR2 antag	HSP90 inh	Peg3 promoter	CF NFkB block	Mdm2 MdmX PPI	KKLEB cytotox	Mdm2 MdmX conf	FLuc counter
O=c1c2cccnc2[nH]c(=S)n1CCC1=CCCCC1	.	2	2	-10	63*	3	1	.
CCCC(O)(CCC)C(=O)NN(C(=O)CCl)c1ccccc1	-6	-1	31	25	58*	-24	23	.
Cc1nc(NC(=O)c2ccc(-c3cc4ccccc4oc3=O)cc2)ccc1Br	-19	-1	82*	4	76*	-1	29	77*
Cn1nc(N)c2c(-c3ccc(Cl)cc3)c(C#N)c(N)nc21	2	3	7	35	27	-7	.	.
c1ccc(N2CCN(c3nc(-c4ccccn4)nc4ccccc34)CC2)cc1	26	-2	3	1	59*	5	31	.
O=[N+]([O-])c1ccccc1C1Nc2cccc3cccc(c23)N1	.	2	7	-16	93*	8	42*	27
Cc1ccccc1CN1C(=O)c2ccccc2Sc2ccc(C(=O)NCCN3CCOCC3)cc21	4	4	-13	-34	12	-6	.	.
CCS(=O)(=O)N[C@@H]1CC[C@H](CC(=O)NC2Cc3ccccc3C2)O[C@H]1CO	8	.	.	.	.	.	.	.
COC(=O)[C@]1(Cc2ccccc2)N[C@H](CN(C)C(=O)Nc2ccc(C(F)(F)F)cc2)[C@@H]2C(=O)N(Cc3ccccc3)C(=O)[C@@H]21	5	.	-6	0	70*	-8	43*	65*
CCCCCc1ccc(-c2ccc(/C=C/C(=O)O)cc2)nc1	-2	14	2	14	2	-2	.	.
CC(NC(=O)/C(C#N)=C1\N=C(NC(=O)c2ccco2)c2ccccc21)c1ccccc1 (stereo unspecified)	-11	3	22	14	67*	0	12	.
O=c1cnc2ccccc2n1Cc1ccc(Br)cc1	-26	-1	-64	-5	30	-4	.	.
COc1ccc(C(=O)Nc2nc3ccc4nc(C)sc4c3s2)cc1	8	-5	-10	-39	17	-8	.	.
COc1ccc(-c2coc3c(C(=O)Nc4ccc(OC)nc4)cccc23)c(C)c1	-10	.	18	23	.	-7	.	.
Cn1c(=O)c(/C(N)=N/OC(=O)c2ccccc2)cn(-c2ccccc2)c1=O	.	4	11	-3	58*	-9	25	.
COc1ccc(CN(C)C[C@H]2Oc3c(NC(=O)CCCCCC(=O)Nc4ccccc4N)cccc3C(=O)N([C@H](C)CO)C[C@@H]2C)cc1	-15	.	.	.	.	.	.	.
CCCCc1nnc(NC(=O)CCS(=O)(=O)c2ccc(C)cc2)s1	-2	.	-4	28	57*	-8	-5	.
COc1cc(-c2cc(C(=O)N3CCN(c4ccccn4)CC3)c3ccccc3n2)cc(OC)c1OC	.	2	38	-18	47	-12	.	.
COc1ccc(OC)c2sc(NC(=O)CCS(=O)(=O)c3ccccc3)nc12	-12	1	44	50	98*	-55*	77*	24
C[C@H]1CN([C@@H](C)CO)C(=O)c2cccc(NC(=O)Nc3ccc(F)cc3)c2O[C@@H]1CN(C)CC1CC1	-1	.	.	.	.	.	.	.
COc1ccc(NC(=O)[C@H](Cc2c[nH]c3ccccc23)NC(=O)[C@@H]2Cc3ccccc3CN2)cc1	6	-1	-6	3	92*	-6	73*	39*
CC(C)CC(=O)O/N=C1\C(=O)N(Cc2ccc(Cl)cc2)c2ccc([N+](=O)[O-])cc21	.	2	.	.	60*	.	26	.
COc1ccc(C2=Nn3c(nnc3-c3ccccc3Cl)SC2)cc1OCC1CC1	15	.	37	40	73*	-24	57*	45*
N#Cc1ccccc1/C=N/Nc1nc(-c2ccccc2)c2cc(Br)ccc2n1	.	1	8	6	55*	-4	3	.
